CYP2C19 inhib = blockers of cytochrome P450 2C19 activity – biochemical, luminescence, ADME assay, primary screen; actives 21% (n = 96,000); inhibition, % at 5 µM; CYP2C19 Supersomes, luciferin-H EGE luminescence, 30 min; P33261; AID 778, 2007;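 active = CYP2C19 inhibition above a set limit at 5 µM in the primary screen, cut at about 50% in these data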;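 also: plate controls were negative control wells for no effect and 2.5 mM tranylcypromine positive control for full effect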
Cav3 T inh = Cav3.2 calcium influx blockers – cell-based, Fluo-4 calcium fluorescence, FDSS, MLSMR library, primary screen; Voltage-dependent T-type calcium channel subunit alpha-1H (Homo sapiens), O95180; Cav3.2-expressing cells; hits give low values; B-score at 10 µM; actives 4% (n = 100,000); AID 449739, 2010;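 active = single-dose well whose peak fluorescence ratio is a statistical outlier from its plate by either plate-standardised score or position-corrected B-score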
CYP2C19 activ = human CYP2C19 activators, primary screen, biochemical, luminescence; recombinant CYP2C19, luciferin-H EGE luminescence; hits give high values; 0 = fully inhibited enzyme, 1 = untreated enzyme; activation factor at 5 µM; 96,000 tested, under 10 active;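 active = activation factor of at least 2 at 5 µM in the primary screen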;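 also: 0 = wells with 2.5 mM tranylcypromine and 1 = vehicle-only wells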
CYP2C9 activ = human CYP2C9 activators, primary screen, biochemical, luminescence; Cytochrome P450 2C9 (Homo sapiens), P11712; recombinant CYP2C9, luciferin-H conversion; hits give high values; factor 1 = untreated enzyme, 0 = blocked; activation factor at 5 µM; actives 1.4% (n = 96,000); AID 1024, 2008;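 active = activation factor of 2 or more for CYP2C9 at a 5 µM dose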;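 also: 0 = sulfaphenazole-blocked wells and 1 = vehicle-only wells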
CYP2C9 inhib = blockers of cytochrome P450 2C9 activity – biochemical, luminescence, ADME assay, primary screen. P11712. CYP2C9 Supersomes, luciferin-H conversion. inhibition, % at 5 µM. actives 20% (n = 96,000). AID 777, 2007;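 active = blocking of liver enzyme CYP2C9 beyond about 50% at 5 µM, limit read from the data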
Active calls of the source: *; x = no result shown. Shown are actives, neighbours in structure and some others; about 27% of the full set was active somewhere.

SMILES	CYP2C19 inhib	Cav3 T inh	CYP2C19 activ	CYP2C9 activ	CYP2C9 inhib
O=C(c1cccc(C(F)(F)F)c1)N1CCN(c2cc(=O)[nH]nc2-c2ccccc2)CC1	-7	1.8	1.1	0.9	11
CCOc1ccc(-c2nnn(CC(=O)NCc3ccco3)n2)cc1	23	-0.34	0.8	0.8	19
CCC(C)n1c(C)nc2c(c1=O)c1nc3ccccc3nc1n2-c1ccc2c(c1)OCCO2 (stereo not drawn)	-8	x	1.1	1	-3
COCCNc1nc(-c2cc(-c3ccc(Cl)cc3)on2)cc(C(C)C)n1	x	0.68	x	x	x
CC#CCN1c2ccccc2[C@]23C[C@@H](C(=O)OC)N(C(=O)c4ccco4)C2=NC(C(=O)OC)=C(C(=O)OC)[C@H]13	x	-1.3	x	x	x
C=CCn1c(SCc2cccc(C#N)c2)nnc1-c1ccccc1O	100*	-0.16	0	0.6	39
Cc1ccc(C(=O)OCc2cn3ccccc3n2)cc1	83*	-0.61	0.2	0.4	59*
CC(=O)OC12CC3CC(C1)C(=NO)C(C3)C2	-8	-0.18	1.1	1.1	-14
O=C(O)c1cccc(S(=O)(=O)N2CCOCC2)c1	-16	-0.28	1.2	1	-5
O=C(O)COc1ccc(S(=O)(=O)c2ccc(OCC(=O)O)cc2)cc1	4	x	1	1	-3
O=C(c1cc2ccccc2o1)c1cccs1	49	-2.2	0.5	0.5	51*
Cc1ccc(S(=O)(=O)C/N=C(/NC(=S)N(c2ccccc2)c2ccccc2)c2ccccc2)cc1	28	-2.8	0.7	0.3	69*
Cc1cccc(Nc2nc(-c3c(C)nc4ccccn34)cs2)c1	33	0.075	0.7	0.4	61*
COc1ccc(-c2cc(C(=O)N3CCOCC3)c3cc(C)ccc3n2)cc1	33	x	0.7	0.4	59*
CCOC(=O)N1CCC(NC(=O)C2CCCN(C(=O)c3cc4sccc4n3C)C2)CC1 (stereo not drawn)	5	1.2	1	1.7	-67
Cn1c2ccccc2c2nn(-c3ccccc3)c(=O)cc21	71*	0.65	0.3	0.7	30
COc1ccc(CCNC(=O)c2ccc(Cl)cc2Cl)cc1	89*	-1.6	0.1	0.9	6
CC(C)(C)NC(=O)c1ccc(Sc2ccccc2)c([N+](=O)[O-])c1	70*	-1.1	0.3	0.1	92*
O=C(NCCO)C(F)(F)C(F)(F)C(F)(F)OC(F)(C(=O)NCCO)C(F)(F)F (stereo not drawn)	2	2.3	1	0.6	38
COc1cc(C2C(C#N)=C(N)N(Nc3ccccc3)C3=C2C(=O)CC(C)(C)C3)ccc1OCc1ccccc1 (stereo not drawn)	21	-2.7	0.8	0.2	79*
CC(=O)Nc1ccc(C(=O)Nc2ccc(S(=O)(=O)N3CCCC3)cc2)cc1	3	-0.027	1	1.2	-20
Clc1ccccc1CSc1nnc(-c2cccnc2)n1Cc1ccco1	71*	-0.0026	0.3	0.6	39
CCOC(=O)N1CCN(C(=O)c2cc(-c3ccc(OCC)cc3)nc3ccccc23)CC1	16	-2.1	0.8	0.2	76*
O=C(O)COc1ccc2nsnc2c1Cl	-1	x	1	1.1	-13
CC(=O)Nc1ccc(S(=O)(=O)NC(C(=O)O)C2=CCC=CC2)cc1 (stereo not drawn)	-7	1	1.1	1.1	-6
SMILES	CYP2C19 inhib	Cav3 T inh	CYP2C19 activ	CYP2C9 activ	CYP2C9 inhib
O=C(Nc1ccc2snnc2c1)Nc1cccc2ccccc12	43	-0.81	0.6	0.6	41
Cc1cccc(Nc2nc(-c3ccc4c(c3)OCCO4)cs2)c1	49	0.048	0.5	0.1	86*
CN1CCN(CCCn2cnc3c(=O)oc4ccccc4c32)CC1	-5	0.77	1.1	1.1	-14
Cc1ccc2cc(CN(Cc3ccco3)C(=O)c3cccs3)c(=O)[nH]c2c1	36	-1.5	0.6	0.7	31
CCc1nnc(SCc2ccc(OC)c(Br)c2)n1N	58*	1.1	0.4	1.3	-27
Cn1nnnc1SCc1c(F)cccc1F	26	-0.17	0.7	1	1
Cc1ccc(NS(=O)(=O)c2cc(C(=O)N3CCOCC3)ccc2C)cc1C	26	x	0.7	0.9	8
CN(CC(=O)N1CCCCCC1)S(=O)(=O)c1cccc2cccnc12	16	-1.6	0.8	3.3*	-226
C=CCNc1cccc(Br)c1	x	1	x	x	x
O=C(O)C1CC=CCC1C(=O)Nc1ccccc1Cl (stereo not drawn)	-10	0.12	1.1	1	-5
O=C(Cc1c(F)cccc1Cl)N1CCCC1	-19	-0.29	1.2	1.2	-16
CC(C)CCn1c(Oc2ccccc2Cl)nc2c1c(=O)n(C)c(=O)n2C	5	-4.9*	0.9	0.2	85*
Cn1c(=O)c2c(nc(SCC(=O)N3CCCCCC3)n2C)n(C)c1=O	x	0.56	x	x	x
CS(=O)(=O)N(CC(=O)N1CCOCC1)Cc1ccc(Cl)cc1	56*	x	0.4	1.1	-6
C(/C=C/C=C/Nc1ccccc1)=Nc1ccccc1	-1	-5*	1	1	-1
COc1ccc(-n2nc(C(=O)NCC(=O)NCc3ccco3)c3ccccc3c2=O)cc1	9	0.6	0.9	0.4	62*
CSc1nc2ccc(S(=O)(=O)N3CCOCC3)cc2s1	100*	-0.91	0	0.4	63*
Cc1cccn2c(=O)c(C=O)c(N3CCCCCC3)nc12	49	0.78	0.5	0.8	22
c1ccc(CCc2ccccc2-c2nc(-c3ccccn3)no2)cc1	10	0.61	0.9	0.8	19
CCOC(=O)C(NCc1ccccc1OC)(NC(=O)c1ccccc1)C(F)(F)F (stereo not drawn)	48	-0.14	0.5	0.4	63*
CN(C)c1ccc(/C(=N\O)c2ccccc2)cc1	73*	-2.9	0.3	1	-3
CC(SCc1ccccc1)C(=O)NN=C1CCN(C)CC1 (stereo not drawn)	11	0.92	0.9	1.1	-9
Cc1ccccc1NC(NC(=O)c1cccs1)C(Cl)(Cl)Cl (stereo not drawn)	99*	-5.9*	0	0	96*
COc1cccc(-c2nc(NC(C)(C)C)c3ccccc3n2)c1O	31	0.49	0.7	0.2	84*
CCOc1ccc(-c2cc(N)n(S(=O)(=O)c3ccc(OC)cc3)n2)cc1	-6	-0.0091	1.1	0.6	44

Screening data: PubChem BioAssay, several laboratories
